“And” between values parts separate entries of the source, which are not always exact repeats. Equal values may be shown once. About 1,900 (0.58%) of roughly 330,000 compounds were called active. Not shown: some 4% with an inconclusive outcome. A selection follows. Measured potencies and affinities stand elsewhere. A number with no mark means an inactive call. No stated cut-off is given here; in the data, inconclusive means inhibition above about 70% without an active follow-up result; inactive means below that.
Assay: M. tuberculosis growth inhibition, HTS (AID 449762);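 further: bacterial growth assessed after seven days of incubation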
Details: M. tuberculosis H37Rv growth inhibition, 7H9 media; at 25 µM; stronger effect = higher value

For `Cc1ccnc(N2CCC(C(=O)Nc3ccc4c(c3)OCO4)CC2)n1`, which inhibition is on record?
The inhibition was -6.75%.

With `CCCn1nnnc1NC(=O)COc1ccc(Cl)c(C)c1` as the compound, how does the inhibition read?
Its inhibition is 0.41%.

For `CCCn1nnnc1NC(=O)c1cc(Br)ccc1OC`, which inhibition is on record?
The inhibition was 14.5%.

Which inhibition does the source give for `O=C(COC(=O)COc1ccccc1)Nc1cccc([N+](=O)[O-])c1` here?
The inhibition was -0.12%.

Which inhibition does the source give for `COc1cc(OC)c(OC)cc1CCC(C)NC(=O)Cc1ccccc1` (centres undefined) here?
The inhibition was 2.6%.

Which inhibition does the source give for `CC(CCc1ccc(O)cc1)NCCC(c1ccccc1)c1ccccc1` (centres undefined) here?
Its inhibition is 64.6%.

Which inhibition does the source give for `CCOc1ccc(NC(=O)NNC(=O)C2CCC(C(C)(C)C)CC2)cc1` (centres undefined) here?
Its inhibition is -6.75%.

With `O=C(O)CCC(=O)Nc1ccccc1Oc1ccccc1` as the compound, how does the inhibition read?
Its inhibition is -2.18%.

For `Cc1cc(C)cc(NC(=O)c2cccc(C(=O)Nc3cc(C)cc(C)c3)n2)c1`, which inhibition is on record?
The inhibition was 5.97%.

For `CN1C2CCC1/C(=C\c1ccccc1F)C(=O)/C2=C/c1ccccc1F`, which inhibition is on record?
Its inhibition is 5.25%.

With `CN1C2CCC1/C(=C/c1cccn1C)C(=O)/C2=C\c1cccn1C` as the compound, how does the inhibition read?
Its inhibition is 10.6%.

For `C=CCOc1ccc(CNCC2CCCO2)cc1` (centres undefined), which inhibition is on record?
Its inhibition is -1.36%.

With `Cc1noc(C)c1CSCC(=O)N(CC(C)C)c1c(N)n(Cc2ccccc2)c(=O)[nH]c1=O` as the compound, how does the inhibition read?
Its inhibition is -5.68%.

For `CC(=O)Nc1ccc(N2C(=O)c3ccc(S(=O)(=O)c4ccc(C(=O)O)cc4)cc3C2=O)cc1`, which inhibition is on record?
Its inhibition is -2.44%.

Which inhibition does the source give for `COc1ccc(S(=O)(=O)N=C2C=C(C)C(=O)C(C)=C2)cc1` here?
Its inhibition is -12.4%.

For `COc1ccc(C(=O)ON=C2C=C(C)C(=O)C(C)=C2)cc1`, which inhibition is on record?
Its inhibition is 63.5%.

With `Cc1cc(C)n(C(=O)c2ccc(S(=O)(=O)N3CCOCC3)cc2)n1` as the compound, how does the inhibition read?
Its inhibition is -3.21%.

With `COc1ccccc1NC(=O)COC(=O)/C=C/c1ccc(OC)c(OC)c1` as the compound, how does the inhibition read?
The inhibition was 24.8%.

Which inhibition does the source give for `COc1ccccc1OCCNC(=O)/C=C/c1ccc([N+](=O)[O-])cc1` here?
Its inhibition is 2%.

Which inhibition does the source give for `Cn1c(=O)[nH]c(=O)c2c1nc(NCCCO)n2CCOc1ccccc1` here?
Its inhibition is -8.75%.

Which inhibition does the source give for `O=C(C1=COCCO1)N(Cc1nnc(-c2ccccc2Cl)o1)C1CC1` here?
Its inhibition is 1.25%.

Which inhibition does the source give for `O=C(c1cc2ccccc2o1)N(Cc1nnc(-c2ccccc2Cl)o1)C1CC1` here?
The inhibition was -0.85%.

With `CCOC(=O)N1CCN(C(=O)c2cc3ccc(OC)cc3[nH]2)CC1` as the compound, how does the inhibition read?
The inhibition was -1.51%.

Which inhibition does the source give for `COc1ccc(C(=S)N2CCC(C(N)=O)CC2)cc1Br` here?
The inhibition was -5.29%.

With `CC1CCCC(C)N1CC(O)COc1ccc(Cl)cc1` (centres undefined) as the compound, how does the inhibition read?
Its inhibition is -8.81%.

For `COc1cc(OC)c(C(=O)/C=C/c2ccc(OCc3ccccc3)c(OC)c2)c(OC)c1`, which inhibition is on record?
Its inhibition is 55.4%.

For `COc1ccc(-c2cc(=Nc3ccc(C)cc3)c3ccccc3o2)cc1`, which inhibition is on record?
The inhibition was 18.3%.

For `CCOc1ccc(N=c2cc(-c3ccc(OC)cc3)oc3ccccc23)cc1`, which inhibition is on record?
Its inhibition is 2.75%.

For `Nc1ccc(C(=O)OCc2nc3cc4ccccc4cc3[nH]2)cc1`, which inhibition is on record?
Its inhibition is 3.37%.

For `Nc1ccc(C(=O)OCCCc2nc3ccccc3[nH]2)cc1`, which inhibition is on record?
Its inhibition is 2.21%.

Which inhibition does the source give for `C/C=C(\C)CN1CCCC(CO)(Cc2ccccc2)C1` (centres undefined) here?
Its inhibition is 12.6%.

For `Cc1nc(SCC(=O)N2CCNC2=O)c2ccccc2n1`, which inhibition is on record?
Its inhibition is 0.14%.

Which inhibition does the source give for `N#CC(C(=O)NCCc1ccccc1)c1nc2ccccc2nc1N1CCOCC1` (centres undefined) here?
The inhibition was 4.18%.

With `CCCCCCNC(=O)C(C#N)c1nc2ccccc2nc1N1CCOCC1` (centres undefined) as the compound, how does the inhibition read?
Its inhibition is 1%.

With `CCCc1cc(=O)[nH]c(SCC(=O)c2cc(C)n(C)c2C)n1` as the compound, how does the inhibition read?
The inhibition was 2.23%.

For `Cc1sc2c(c1C)CN(C(C)(C)C)CN2C(=O)c1ccccc1`, which inhibition is on record?
The inhibition was -8.66%.

Which inhibition does the source give for `COc1ccc(CCNc2nc(N3CCOCC3)nc(N3CCOCC3)n2)cc1OC` here?
Its inhibition is -5.04%.

With `COc1ccc(N2CCN(c3nc(NCCc4ccc(OC)c(OC)c4)nc(OC)n3)CC2)cc1` as the compound, how does the inhibition read?
Its inhibition is -2.33%.

Which inhibition does the source give for `Cc1ccc(CNC(=O)CN(C)S(=O)(=O)c2cnc[nH]2)cc1` here?
The inhibition was -4.45%.

For `Cc1cccc(C)c1NC(=O)COc1ccccc1C(=O)Nc1ccc(Br)cn1`, which inhibition is on record?
The inhibition was 3.17%.

Which inhibition does the source give for `O=C(NC(=S)Nc1ccccc1Cl)C1CC1` here?
Its inhibition is 11.2%.

Which inhibition does the source give for `COc1cc(NC(=O)C2CCN(S(=O)(=O)c3cccc4nonc34)CC2)cc(OC)c1` here?
Its inhibition is 2.95%.

Which inhibition does the source give for `CCOC(=O)CC(=O)CSc1ncnc2c1nnn2-c1ccc(F)cc1` here?
The inhibition was -7.23%.

Which inhibition does the source give for `CCOC(=O)C(CC)Sc1ncnc2c1nnn2-c1ccc(F)cc1` (centres undefined) here?
Its inhibition is -6.34%.

With `COC(=O)c1cc(NC(=O)C(C)c2ccc(CC(C)C)cc2)ccc1O` (centres undefined) as the compound, how does the inhibition read?
The inhibition was 20.8%.

With `CC1CCCN(C(=O)COC(=O)c2cccc(NS(=O)(=O)c3ccccc3)c2)C1` (centres undefined) as the compound, how does the inhibition read?
The inhibition was -11.8%.

For `O=C(Cn1nnc(-c2ccccc2)n1)OCc1ccccc1`, which inhibition is on record?
The inhibition was -6.9%.

For `O=C(O)c1cccc(-c2nnn(Cc3ccccc3)n2)c1`, which inhibition is on record?
Its inhibition is -10.4%.

Which inhibition does the source give for `CCCCc1nnc(NC(=O)C(=O)OCC)s1` here?
Its inhibition is -3.95%.

Which inhibition does the source give for `Cc1ccsc1C(=O)Nc1cccc(-n2cnnn2)c1` here?
Its inhibition is -0.76%.

With `CCN(CC)S(=O)(=O)c1ccc(/C=C/C(=O)OCC(=O)N(C(C)C)C(C)C)cc1` as the compound, how does the inhibition read?
Its inhibition is 3.48%.

With `CCN(CC)S(=O)(=O)c1ccc(/C=C/C(=O)OCC(=O)N(C)C)cc1` as the compound, how does the inhibition read?
Its inhibition is 4.6%.

For `COc1ccc(NC(=S)N(CCCN2CCCC(C)C2)Cc2cccs2)cc1` (centres undefined), which inhibition is on record?
The inhibition was 6.16%.

Which inhibition does the source give for `N#Cc1ccc(Cn2ccnc2C(=O)Nc2ccccc2)cc1` here?
Its inhibition is 0.04%.

For `CCN(CC)CCN1C(=O)C(=O)/C(=C(/O)c2ccc(S(=O)(=O)N3CCOCC3)cc2)C1c1ccc(C(C)C)cc1` (centres undefined), which inhibition is on record?
Its inhibition is 1.15%.

With `CCNCc1nc2cc(OC)c(OC)cc2c(=O)[nH]1` as the compound, how does the inhibition read?
The inhibition was 2.16%.

For `CCOC(=O)c1sc2nc(C)nc(SC(C)C(=O)NC3CC3)c2c1C` (centres undefined), which inhibition is on record?
Its inhibition is 44%.

With `CCOC(=O)c1sc2nc(C)nc(SCC(=O)NC(C)CCc3ccccc3)c2c1C` (centres undefined) as the compound, how does the inhibition read?
The inhibition was -5.1%.

With `O=C(c1ccc(F)cc1)C(CCCCCC(CN1CCOCC1)C(=O)c1ccc(F)cc1)CN1CCOCC1` (centres undefined) as the compound, how does the inhibition read?
Its inhibition is 2%.

For `COc1ncnc2c1oc1ccccc12`, which inhibition is on record?
Its inhibition is 6.25%.

For `c1cncc(-c2nc3c(ccc4ccccc43)[nH]2)c1`, which inhibition is on record?
Its inhibition is -6.09%.

Which inhibition does the source give for `Nc1ccc(-c2nc3c(ccc4ccccc43)[nH]2)cc1` here?
The inhibition was 6.07%.

For `O=C(Nc1ccc(S(=O)(=O)Nc2ccnn2-c2ccccc2)cc1)C(F)(F)F`, which inhibition is on record?
The inhibition was 56.7%.

With `CC(=O)NC(CC(=O)Nc1nc(-c2ccc(N(C)S(C)(=O)=O)cc2)cs1)c1ccccc1` (centres undefined) as the compound, how does the inhibition read?
The inhibition was -3.7%.

Which inhibition does the source give for `CCCCCNc1nc(-c2ccccc2)nc(-n2ccnc2)n1` here?
The inhibition was -1.97%.

Which inhibition does the source give for `CC(C)Nc1nc(-c2ccccc2)nc(-n2ccnc2)n1` here?
Its inhibition is 12.9%.

With `CCCOc1ccc(-c2nnn(CC(=O)c3ccc4c(c3)OCCO4)n2)cc1` as the compound, how does the inhibition read?
The inhibition was -6.75%.

Which inhibition does the source give for `C=CCN1CC[C@]23c4c5ccc(O)c4OC2C(=O)CC[C@@]3(O)C1C5` (some centres undefined) here?
Its inhibition is -3.13%.

For `C=CCN1CC[C@]23c4c5ccc(O)c4O[C@H]2C(=O)CC[C@@]3(O)[C@H]1C5`, which inhibition is on record?
The inhibition was 29.2% and -16.4%.

Which inhibition does the source give for `COc1ccc(C(=O)Nc2ccc(OCC(F)(F)C(F)F)c(C(F)(F)F)c2)cc1OC` here?
The inhibition was -1.87%.

For `O=C(Nc1ccc(OCC(F)(F)C(F)F)c(C(F)(F)F)c1)c1ccccc1`, which inhibition is on record?
The inhibition was 3.85%.

For `COc1ccc(S(=O)(=O)N2CCOCC2)cc1NC(=O)CC1CCCC1`, which inhibition is on record?
Its inhibition is -1.2%.

With `O=C(NCc1ccc(F)cc1)Nc1cccc(Cl)c1` as the compound, how does the inhibition read?
The inhibition was -4.36%.

Which inhibition does the source give for `CC(C)C(=O)Nc1ccc2c(c1)C(=O)N(CCC(=O)O)C2=O` here?
Its inhibition is 3.16%.

Which inhibition does the source give for `O=C(NCc1ccc2c(c1)OCO2)C1CCCN1S(=O)(=O)c1ccc(Cl)cc1` (centres undefined) here?
The inhibition was -0.02%.

Which inhibition does the source give for `CC(=O)Nc1cccc(NC(=S)Nc2cccc(Cl)c2Cl)c1` here?
Its inhibition is 0.32%.

For `COc1cc(/C=C2\N=C(C)OC2=O)cc(OC)c1OC`, which inhibition is on record?
Its inhibition is 6.29%.

Which inhibition does the source give for `COc1cc(/C=C2\SC(c3ccc(C)cc3)=NC2=O)cc(OC)c1OC` here?
Its inhibition is -5.86%.

With `Cc1cccc(/C=N\NC(=O)c2sccc2-n2cccc2)c1` as the compound, how does the inhibition read?
Its inhibition is 0.5%.

With `COC(=O)C1=C(c2cccc(C#N)c2)C[C@@H]2CC[C@H]1N2C(=O)NCCc1ccccc1` as the compound, how does the inhibition read?
Its inhibition is -2.69%.

For `NNC(=O)c1sccc1OCc1ccc(Cl)cc1Cl`, which inhibition is on record?
Its inhibition is 39.9%.

Which inhibition does the source give for `CNC(=S)NNC(=O)c1sccc1OCc1ccc(Cl)cc1Cl` here?
Its inhibition is -1.67%.

For `CC(C)CC(CO)N1CCN(C(=O)c2ccc(Cl)c(Cl)c2)CCC1=O` (centres undefined), which inhibition is on record?
The inhibition was -0.29%.

With `COc1ccc(NC(=O)c2nnn(CC(=O)Nc3ccccc3OC)c2N)c(OC)c1` as the compound, how does the inhibition read?
The inhibition was -1.76%.

With `O=C(N=Nc1c(O)n(Cc2ccccc2)c2ccccc12)c1ccc(O)cc1` as the compound, how does the inhibition read?
The inhibition was 8.8%.

With `Cn1cnnc1SCc1ccc(C(=O)N=Nc2c(O)n(C)c3ccccc23)cc1` as the compound, how does the inhibition read?
Its inhibition is -4.97%.

Which inhibition does the source give for `Cc1nc2ccccc2c(=O)n1NC(=O)C1CC1` here?
The inhibition was 4.78%.

With `CCCCCCC1CCC(C(=O)Nn2c(C)nc3ccccc3c2=O)CC1` (centres undefined) as the compound, how does the inhibition read?
Its inhibition is 12.2%.

Which inhibition does the source give for `COc1ccc(NC(=O)C2CC(c3c(F)cccc3Cl)=NO2)cc1` (centres undefined) here?
Its inhibition is 0.25%.

Which inhibition does the source give for `COc1ccc(OCCOc2cccc(C=C3C(=O)NC(=O)NC3=O)c2)cc1` here?
The inhibition was 21.3%.

With `O=C(COc1ccc(Cl)cc1)NCCNC(=O)c1cnccn1` as the compound, how does the inhibition read?
Its inhibition is 5.05%.

Which inhibition does the source give for `O=C(NCC(c1ccco1)N1CCc2ccccc21)C(=O)Nc1ccccc1F` (centres undefined) here?
The inhibition was 8.05%.

With `CCCCOc1ccc(-c2nnn(CC(=O)Nc3ncc(CC(=O)OCC)s3)n2)cc1` as the compound, how does the inhibition read?
Its inhibition is 4.47%.

With `CCC(C(=O)O)n1nnc(-c2ccc(-c3ccc(OC)cc3)cc2)n1` (centres undefined) as the compound, how does the inhibition read?
The inhibition was 4.02%.
